Experimental data from PubChem BioAssay (Tox21).
Where “and” joins values, the source holds several entries; their conditions need not be identical. Identical values can stand only once. Inconclusive results are not listed. A call without a number means that no potency is given here. A structure can be active in one record and inactive in another. Calls of active or inactive are those of the source. Unless noted, calls follow the shape of the dose curve; as a rule, active = well fitted curve in the direction sought with a large enough effect in the repeat runs; inconclusive = weak or mixed curves; inactive = no such curve, though single readings can be large; an effect the other way counts as inactive or inconclusive.

How the values were obtained:
[1] = qHTS assay to identify small molecule agonists of the estrogen receptor beta (ER-beta) signaling pathway - cell viability counter screen (AID 1259380); also: nearly all actives have a fitted effect of over 30% in size; also: potency is read from the fitted curve at half-maximal effect
In short: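 CellTiter-Glo read, 30 min RT, same wells as bla assay; cells ER-beta-UAS-bla HEK293T; 16 hr compound, 37C; medium 2% charcoal-stripped FBS.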

[2] = qHTS assay to identify small molecule antagonists of the estrogen receptor beta (ER-beta) signaling pathway - cell viability counter screen (AID 1259382);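 also: HEK293T cells carrying ER-beta-UAS-bla reporter stimulated with estradiol; series mostly up to about 92 µM; nearly all actives have a fitted effect of over 55% in size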
In short: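 In this multiplexed counter screen, cells were seeded at 2,000 per well in medium with 2% charcoal-stripped FBS and incubated 6 hr before compound and 1nM final E2 were added. Sixteen hours later, ATP-based luminescence reported viability.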

[3] = molecular target: Estrogen receptor (Homo sapiens) (UniProt P03372); assay: qHTS assay to identify small molecule agonists of the estrogen receptor alpha (ER-alpha) signaling pathway in the presence of an antagonist (AID 1259383; calls by dose curve; also: top concentration of the series differs between compounds; nearly all actives have a fitted effect of over 15% in size)
Estrogen receptor (Homo sapiens), sequence (P03372 whole entry, looked up): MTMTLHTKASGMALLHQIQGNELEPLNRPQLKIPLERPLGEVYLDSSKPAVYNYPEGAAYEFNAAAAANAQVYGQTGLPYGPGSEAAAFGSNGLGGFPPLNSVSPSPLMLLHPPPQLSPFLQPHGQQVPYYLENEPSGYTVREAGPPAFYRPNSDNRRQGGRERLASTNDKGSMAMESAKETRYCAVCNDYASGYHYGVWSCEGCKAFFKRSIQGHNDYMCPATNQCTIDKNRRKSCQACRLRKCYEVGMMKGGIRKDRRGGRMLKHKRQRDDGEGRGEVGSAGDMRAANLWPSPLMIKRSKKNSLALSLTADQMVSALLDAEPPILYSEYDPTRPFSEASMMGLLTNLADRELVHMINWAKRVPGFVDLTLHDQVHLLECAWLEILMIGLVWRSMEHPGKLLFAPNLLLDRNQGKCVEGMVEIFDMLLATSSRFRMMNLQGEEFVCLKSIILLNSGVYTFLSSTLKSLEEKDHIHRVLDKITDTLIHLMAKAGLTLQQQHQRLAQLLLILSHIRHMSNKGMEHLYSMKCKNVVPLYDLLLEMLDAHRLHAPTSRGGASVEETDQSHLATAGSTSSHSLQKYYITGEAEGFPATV
In short: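 Stably transfected VM7Luc4E2 reporter cells, kept 5 days in charcoal-stripped serum, received ICI-182,780 at 10.0nM final before compound addition. Following 22hr incubation at 37C and 5% CO2, luciferase signal was read by luminescence.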

[4] = qHTS assay to identify small molecule agonists or antagonists of the thyroid stimulating hormone receptor (TSHR) signaling pathway - wild type cell line counter screen (AID 1259384; calls by dose curve)
In short: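 Wild-type HEK293 cells were plated 18 h at 37 C/5% CO2, pin-dosed with compound plus Ro20-1724 medium, held 30 min at room temperature, then given cAMP-d2 and anti-cAMP-cryptate; fluorescence was read after 1 h. Fifteen concentrations, triplicate.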

[5] = qHTS assay to identify small molecule agonists of the estrogen receptor alpha (ER-alpha) signaling pathway in the presence of an antagonist - cell viability counter screen (AID 1259386);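 also: series mostly up to about 92 µM; cells exposed to compounds for 22 h at 37 °C before the viability read; nearly all actives have a fitted effect of over 30% in size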
In short: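 Viability counter screen using VM7Luc4E2 (full-length ER-alpha, four ERE-luciferase). The cells were treated with compounds alongside ICI-182,780 10.0nM for 22hr, and live-cell protease fluorescence was quantified with CellTiter-Fluor.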

[6] = molecular target: Progesterone receptor (Homo sapiens) (UniProt P06401); assay: qHTS assay to identify small molecule agonists of the progesterone receptor (PR) signaling pathway (AID 1346784; calls by dose curve; also: nearly all actives have a fitted effect of over 30% in size; also: potency is read from the fitted curve at half-maximal effect)
Progesterone receptor (Homo sapiens), sequence (P06401 whole entry, looked up): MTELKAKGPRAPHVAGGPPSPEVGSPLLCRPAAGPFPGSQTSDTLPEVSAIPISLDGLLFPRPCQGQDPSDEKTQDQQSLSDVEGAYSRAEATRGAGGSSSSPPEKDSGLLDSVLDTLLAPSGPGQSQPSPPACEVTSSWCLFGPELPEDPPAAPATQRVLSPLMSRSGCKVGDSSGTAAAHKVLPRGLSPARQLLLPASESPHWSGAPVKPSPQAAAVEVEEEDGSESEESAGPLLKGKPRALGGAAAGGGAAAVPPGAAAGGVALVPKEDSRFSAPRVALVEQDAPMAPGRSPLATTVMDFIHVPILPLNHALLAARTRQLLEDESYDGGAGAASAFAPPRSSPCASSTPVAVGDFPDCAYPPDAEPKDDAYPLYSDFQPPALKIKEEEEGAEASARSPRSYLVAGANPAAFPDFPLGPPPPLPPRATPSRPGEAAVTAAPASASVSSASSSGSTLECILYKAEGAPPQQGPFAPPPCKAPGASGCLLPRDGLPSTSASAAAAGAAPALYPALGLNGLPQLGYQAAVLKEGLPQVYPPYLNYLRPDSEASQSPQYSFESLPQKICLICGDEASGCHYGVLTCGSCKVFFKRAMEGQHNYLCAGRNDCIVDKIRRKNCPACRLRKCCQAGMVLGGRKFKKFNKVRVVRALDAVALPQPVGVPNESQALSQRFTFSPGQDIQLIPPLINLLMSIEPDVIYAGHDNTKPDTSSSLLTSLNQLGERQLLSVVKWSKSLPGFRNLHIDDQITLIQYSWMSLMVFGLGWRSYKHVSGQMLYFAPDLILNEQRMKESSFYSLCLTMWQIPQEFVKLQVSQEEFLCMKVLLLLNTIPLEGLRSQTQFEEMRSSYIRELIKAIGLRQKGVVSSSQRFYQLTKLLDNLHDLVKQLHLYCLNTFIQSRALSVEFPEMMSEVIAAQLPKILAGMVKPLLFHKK
In short: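 PR-UAS-bla HEK 293T cells carrying a UAS-driven beta-lactamase reporter were seeded in medium with 2% charcoal-stripped FBS, preincubated 6 hr at 37C, then exposed to compounds in DMSO for 16 hr; agonism was read by LiveBLAzer B/G FRET fluorescence.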

[7] = qHTS assay to identify small molecule antagonists of the progesterone receptor (PR) signaling pathway - cell viability counter screen (AID 1346798); also: nearly all actives have a fitted effect of over 50% in size; also: potency is read from the fitted curve at half-maximal effect
In short: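 PR-UAS-bla HEK293T cells in medium with 2% charcoal-stripped FBS were treated with compounds plus R5020 for 16 hr at 37C. Cell viability was then read by CellTiter-Glo luminescence after 30 min at room temperature in the same wells.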

[8] = qHTS assay to identify small molecule agonists of the progesterone receptor (PR) signaling pathway - cell viability counter screen (AID 1346799; calls by dose curve; also: nearly all actives have a fitted effect of over 45% in size)
In short: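 PR-UAS-bla HEK293T cells, 3,000 per well in medium with 2% charcoal-stripped FBS, were preincubated 6 hr at 37C, then exposed to compounds for 16 hr; viability was read as CellTiter-Glo luminescence after 30 min at room temperature.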

[9] = qHTS assay to identify small molecule antagonists of the TGF-beta/Smad signaling pathway - cell viability counter screen (AID 1346824); also: nearly all actives have a fitted effect of over 50% in size
In short: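 SBE-bla HEK 293T cells were plated overnight at 37 C, then given compounds in DMSO plus TGF-beta1 (added as 0.25 ng/mL solution) for 5 hr. After the bla read, CellTiter-Glo was added to the same wells and luminescence read after 30 min at room temperature.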

[10] = qHTS assay to identify small molecule agonists of the TGF-beta/Smad signaling pathway - cell viability counter screen (AID 1346829); also: top concentration of the series differs between compounds; nearly all actives have a fitted effect of over 45% in size
In short: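 HEK 293T SBE-bla line, 5 hr compound exposure at 37 C, multiplexed CellTiter-Glo viability read by luminescence.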

[11] = qHTS assay to identify small molecule agonists of the TGF-beta/Smad signaling pathway (AID 1346859; active = well fitted activation curve with a large enough effect in the signal ratio in the repeat runs, not every such curve was filed as active; the % refers to the signal ratio; also: series mostly up to about 77 µM)
In short: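 HEK 293T cells stably carrying a beta-lactamase reporter driven by the Smad binding element were seeded overnight, exposed to DMSO-dissolved compounds for 5 hr at 37 C, 5% CO2, then loaded with FRET substrate for 2 hr at room temperature.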

[12] = molecular target: Thyrotropin-releasing hormone receptor (Homo sapiens) (UniProt P34981); assay: qHTS assay to identify small molecule antagonists of the thyrotropin-releasing hormone receptor (TRHR) signaling pathway (AID 1346877; active = well fitted inhibition curve with a large enough effect in the repeat runs, not every such curve was filed as active; also: series mostly up to about 51 µM)
Thyrotropin-releasing hormone receptor (Homo sapiens), sequence (P34981 whole entry, looked up): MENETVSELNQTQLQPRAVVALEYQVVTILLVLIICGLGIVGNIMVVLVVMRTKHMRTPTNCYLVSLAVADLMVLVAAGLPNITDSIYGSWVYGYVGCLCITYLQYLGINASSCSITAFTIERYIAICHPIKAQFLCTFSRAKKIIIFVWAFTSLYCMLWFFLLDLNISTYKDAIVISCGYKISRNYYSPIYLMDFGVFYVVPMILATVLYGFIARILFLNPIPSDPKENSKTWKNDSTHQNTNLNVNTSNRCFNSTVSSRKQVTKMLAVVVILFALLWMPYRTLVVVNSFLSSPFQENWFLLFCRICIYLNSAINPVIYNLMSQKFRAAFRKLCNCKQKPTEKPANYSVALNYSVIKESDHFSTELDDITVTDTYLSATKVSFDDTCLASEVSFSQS
In short: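 Following an 18 h incubation at 37 °C and a 2 h calcium dye load, TRHR-HEK293 cells were exposed to compound (5 min, room temperature) and challenged with TRH, 1 nM final.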

[13] = molecular target: Thyrotropin-releasing hormone receptor (Homo sapiens) (UniProt P34981); assay: qHTS assay to identify small molecule agonists of the thyrotropin-releasing hormone receptor (TRHR) signaling pathway (AID 1346891; calls by dose curve; also: series mostly up to about 58 µM)
In short: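 TRHR-expressing HEK293 cells were plated 18 h at 37 °C/5% CO2, loaded with calcium dye 2 h at 37 °C, then given compound in DMSO; fluorescence was read kinetically for 3 min at 1 s intervals.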

[14] = Human pregnane X receptor (PXR) small molecule agonists, qHTS cell viability counter screen (AID 1346977); also: nearly all actives have a fitted effect of over 50% in size; also: potency is read from the fitted curve at half-maximal effect
In short: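 PXR-Luc HepG2 cells in medium with 5% charcoal-stripped FBS were pre-incubated 5hr, then exposed to compounds for 24hr at 37C. Viability was read in the same wells by CellTiter-Fluor fluorescence, reagent added after 23hr with a 1hr incubation.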

[15] = Caspase-3/7 induction in HepG2 cells by small molecules, qHTS assay (AID 1346978); also: nearly all actives have a fitted effect of over 15% in size; also: potency is read from the fitted curve at half-maximal effect
In short: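 Wild-type HepG2 cells (2,000/well) were settled 5 h at 37 C, 5% CO2, then exposed to compounds in DMSO for 17 h. Caspase-3/7 activity was read by luminescence 30 min after adding Caspase-Glo 3/7 reagent at room temperature.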

[16] = Caspase-3/7 induction in CHO-K1 cells by small molecules, qHTS cell viability counter screen (AID 1346979); also: nearly all actives have a fitted effect of over 35% in size
In short: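 Wild-type CHO-K1 cells were seeded at 1,500 per well, rested 5hr at 37 C, then exposed to compounds in DMSO. After 16hr, CellTiter-Fluor reagent was added and fluorescence read 1hr later as the viability measure.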

[17] = Caspase-3/7 induction in CHO-K1 cells by small molecules, qHTS assay (AID 1346980); also: nearly all actives have a fitted effect of over 15% in size
In short: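 Wild-type cells were seeded at 1,500 per well and settled 5 hr at 37 C, 5% CO2, then exposed to DMSO-dissolved compounds for 17 hr. Caspase-Glo 3/7 reagent was added, and luminescence was read after 30min at room temperature.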

[18] = molecular target: Progesterone receptor (Homo sapiens) (UniProt P06401); assay: qHTS assay to identify small molecule antagonists of the progesterone receptor (PR) signaling pathway (AID 1346795; active = well fitted inhibition curve with a large enough effect in the signal ratio in the repeat runs, not every such curve was filed as active; the % refers to the signal ratio; also: potency is read from the fitted curve at half-maximal effect)
In short: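 PR-UAS-bla HEK293T cells carrying a UAS-driven beta-lactamase reporter were plated in medium with 2% charcoal-stripped FBS and rested 6 hr at 37C. Compounds were added with 1 nM R5020 (final) for 16 hr, then FRET substrate loaded 2 hr at room temperature.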

[19] = molecular target: Thyrotropin receptor (Homo sapiens) (UniProt P16473); assay: qHTS assay to identify small molecule antagonists of the thyroid stimulating hormone receptor (TSHR) signaling pathway (AID 1259385; calls by dose curve; also: nearly all actives have a fitted effect of over 20% in size)
Thyrotropin receptor (Homo sapiens), sequence (P16473 whole entry, looked up): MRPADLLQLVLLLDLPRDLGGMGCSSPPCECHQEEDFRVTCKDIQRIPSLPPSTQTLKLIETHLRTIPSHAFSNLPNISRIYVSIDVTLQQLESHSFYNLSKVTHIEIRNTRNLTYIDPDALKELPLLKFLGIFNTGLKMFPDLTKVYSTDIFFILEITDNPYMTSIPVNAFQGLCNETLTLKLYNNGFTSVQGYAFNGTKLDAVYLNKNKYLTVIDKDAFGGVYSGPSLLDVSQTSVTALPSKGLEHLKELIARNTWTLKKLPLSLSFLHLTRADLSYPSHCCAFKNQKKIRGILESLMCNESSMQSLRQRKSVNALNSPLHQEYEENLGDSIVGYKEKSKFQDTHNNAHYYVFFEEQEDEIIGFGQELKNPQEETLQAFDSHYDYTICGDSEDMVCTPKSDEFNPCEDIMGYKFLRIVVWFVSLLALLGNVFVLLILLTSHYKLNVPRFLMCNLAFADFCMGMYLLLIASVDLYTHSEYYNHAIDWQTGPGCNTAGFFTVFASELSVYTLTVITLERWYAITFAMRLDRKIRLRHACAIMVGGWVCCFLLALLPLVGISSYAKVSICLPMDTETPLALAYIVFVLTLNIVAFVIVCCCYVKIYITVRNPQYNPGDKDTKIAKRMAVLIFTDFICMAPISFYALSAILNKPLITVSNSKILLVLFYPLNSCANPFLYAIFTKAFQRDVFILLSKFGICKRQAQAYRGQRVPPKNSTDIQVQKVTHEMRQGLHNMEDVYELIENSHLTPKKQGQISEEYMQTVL
In short: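 TSHR-HEK293 cells were plated and held 18 h at 37C/5% CO2, then given compound plus Ro20-1724 and stimulated with TSH at 1.5 ng/mL final. After 30 min at room temperature, cAMP was detected with cAMP-d2/anti-cAMP-cryptate (1 h) by fluorescence.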

Structure (SMILES)	Potency [1]	Potency [2]	Potency [3]	outcome [4]	Potency [5]	Potency [6]	Potency [7]	Potency [8]	Potency [9]	Potency [10]	outcome [11]	Potency [12]	outcome [13]	Potency [14]	Potency [15]	Potency [16]	outcome [17]	Potency [18]	Potency [19]
CCCCCOC(C)=O	inactive	inactive	inactive	inactive	inactive	inactive	inactive	inactive	inactive	inactive	inactive	inactive	inactive	inactive	inactive	inactive	inactive		
CCCSc1ccc2nc(NC(=O)OC)[nH]c2c1	inactive	inactive			inactive	inactive		inactive	inactive	inactive	inactive	inactive	inactive	inactive	969 nM (active)		inactive	4.86 µM (active)	
O=C(O)c1ccc(C(=O)O)cc1	inactive	inactive		inactive	inactive	inactive	inactive	inactive	inactive	inactive	inactive	inactive	inactive	inactive	inactive	inactive	inactive	inactive	
CN(C)CCC(c1ccc(Cl)cc1)c1ccccn1 (configuration not stated)	48.7 µM (active)				inactive	inactive	54.6 µM (active)		inactive	inactive	inactive	inactive	inactive	44.7 µM (active)	inactive		inactive	inactive	inactive
CCN(CC)c1ccc(C(=O)c2ccccc2C(=O)O)c(O)c1		inactive	inactive	inactive	inactive	inactive	inactive	inactive	inactive	inactive		inactive	inactive	inactive	inactive		inactive	inactive	inactive
C[C@H]1C[C@H]2[C@@H]3CCC4=CC(=O)C=C[C@]4(C)[C@@]3(F)[C@@H](O)C[C@]2(C)[C@@]1(O)C(=O)CO	inactive	inactive			inactive	11.9 µM (active)	inactive		inactive	inactive	inactive			inactive	inactive	inactive	inactive		
CN(C)CCC(c1ccccc1)c1ccccn1 (configuration not stated)	inactive	inactive		inactive	inactive	inactive	inactive	inactive	inactive	inactive	inactive	inactive	inactive	inactive	inactive		inactive	inactive	
Oc1cccc2ccccc12	inactive	inactive			inactive	inactive	inactive	inactive	inactive	inactive	inactive	inactive	inactive	inactive	inactive	inactive	inactive	28 µM (active) and 43.3 µM (active)	inactive
CCC(O)OCCCOC (configuration not stated)	inactive	inactive			inactive	inactive	inactive	inactive	inactive	inactive	inactive	inactive	inactive	22.4 µM (active) and inactive	inactive		inactive	inactive	inactive
O=C(O)c1cc(C(=O)O)cc(S(=O)(=O)O)c1	inactive	inactive		inactive	inactive	inactive	inactive	inactive	inactive	inactive	inactive			inactive	inactive		inactive	inactive	
C=C(C)C(=O)OCCOCCOCCOC(=O)C(=C)C	inactive	inactive			inactive	inactive	inactive	inactive	inactive	inactive	inactive	inactive	inactive	inactive	inactive		inactive	inactive	
COc1ccc2cc([C@H](C)C(=O)O)ccc2c1	inactive	inactive		inactive	inactive	inactive	inactive	inactive	inactive	inactive	inactive			inactive			inactive	inactive	inactive
CC(=O)CC(=O)Nc1ccccc1	inactive	inactive			inactive	inactive	inactive	inactive	inactive	inactive	inactive			inactive	inactive	inactive	inactive	inactive	
COc1ccc(Cl)cc1C(=O)NCCc1ccc(S(=O)(=O)NC(=O)NC2CCCCC2)cc1	48.6 µM (active)	inactive			inactive	inactive	inactive	inactive	inactive	inactive		inactive	inactive	inactive	inactive	inactive	inactive	inactive	inactive
